This is an account of results in PubChem BioAssay (NCI).

About 83,000 compounds went through this panel and 20% of them were active in at least one assay; those are over-represented in the sample as a whole.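 Percent growth is the endpoint: 0 to 100 indicates growth inhibition (40 means 60% inhibition), 0 means no net growth, and negative values indicate cell death.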 Unmarked numbers belong to inactive results. Active and inactive are the calls of the source. How the source made its calls: active means growth percent below 10; inactive means the rest.

Test systems include SK-MEL-2 melanoma; SN12C renal; UO-31 renal; TK-10 renal; ACHN renal; CAKI-1 renal; A498 renal; CCRF-CEM leukemia; MOLT-4 leukemia.
Common to all, as to experiment: NCI-60 one-dose screen, 48 h (100 = growth as untreated, 0 = no growth, -100 = all killed)
Common to all, as to conditions: 10 µM

On to `O=C1/C(=C/c2ccc(O)cc2)CSc2ccc(Cl)cc21`, for which the growth was 97.8% with SK-MEL-2 melanoma; 81.5% in the test on SN12C renal; 73.1% in the test with UO-31 renal; 103% with TK-10 renal; 88.9% in the test on ACHN renal; 79.9% in the test with CAKI-1 renal. Further, the growth with A498 renal was 99.5%; in the test on CCRF-CEM leukemia, 12.4%; in the test on MOLT-4 leukemia it was 22.3%.
With `O=C(Nc1cccc(F)c1)Nc1cccc(Cl)c1`, the growth with SK-MEL-2 melanoma was 101%; with SN12C renal, 87.4%; with UO-31 renal it was 87.1%; in the test on TK-10 renal it was 116%; in the test on ACHN renal, 88.1%; in the test on CAKI-1 renal, 88.8%. Besides, the growth with A498 renal is 36.7%; in the test on CCRF-CEM leukemia, 84.4%; in the test with MOLT-4 leukemia it was 4.94% (active).
On to `Cc1ccc(NC(=O)/C=N/O)cc1C`, for which the growth was 103% in the test on SK-MEL-2 melanoma; 103% with SN12C renal; 71.6% in the test on UO-31 renal; 122% with TK-10 renal; 99.1% in the test with ACHN renal; 92.1% in the test on CAKI-1 renal. The growth is 3.77% (active) in the test on A498 renal, 90% with CCRF-CEM leukemia and 85.7% in the test on MOLT-4 leukemia.
Regarding `CCN1CCN(c2nc(NNC(=O)c3cccc(OC)c3)nc(N3CCN(C(c4ccccc4)c4ccccc4)CC3)n2)CC1`, the growth in the test on SK-MEL-2 melanoma was 75%; in the test on SN12C renal, 61%; in the test on UO-31 renal it was 27.5%; in the test on TK-10 renal, 79.7%; with ACHN renal, 56.1%; in the test on CAKI-1 renal, 42.2%. The growth was 75.3% in the test with A498 renal, 48.9% in the test on CCRF-CEM leukemia and 23.8% in the test on MOLT-4 leukemia.
Consider `CCCCc1ccc(NC(=O)N(CCCl)N=O)cc1`, for which the growth in the test on SK-MEL-2 melanoma was 94.8%; in the test with SN12C renal, 96.1%; in the test on UO-31 renal, 81.3%; in the test with TK-10 renal it was 105%; in the test with ACHN renal, 106%; in the test with CAKI-1 renal, 99.3%. Also, the growth is 103% in the test on A498 renal, 88.2% with CCRF-CEM leukemia and 98.7% in the test with MOLT-4 leukemia.
For `COc1ccccc1NC1=C(N2CCCCC2)C(=O)c2ccccc2C1=O`, the growth in the test with SK-MEL-2 melanoma was 98.2%; in the test on SN12C renal it was 84.6%; in the test on UO-31 renal, 75.3%; in the test with TK-10 renal, 96.2%; in the test with ACHN renal, 88%; with CAKI-1 renal it was 85.8%. Further, the growth in the test on A498 renal is 39.4%; in the test with CCRF-CEM leukemia it was 72.5%; in the test on MOLT-4 leukemia, 58.8%.
As for `COc1cccc(C(=O)NNc2nc(N3CCN(C4CCCCC4)CC3)nc(N3CCN(C(c4ccccc4)c4ccccc4)CC3)n2)c1`, the growth in the test on SK-MEL-2 melanoma was 87.3%; with SN12C renal it was 51.8%; in the test on UO-31 renal it was 32.9%; with TK-10 renal it was 46.1%; in the test on ACHN renal, 70.2%; with CAKI-1 renal, 59.4%. For the same molecule, the growth in the test with A498 renal is 49.2%; in the test on CCRF-CEM leukemia it was 39.9%; in the test with MOLT-4 leukemia, 15.5%.
Consider `COc1cc(OC)cc(N2CCN(C(=O)Nc3nc4cc(F)ccc4nc3OC)CC2)c1`, for which the growth is 42.1% with SK-MEL-2 melanoma; 29.6% with SN12C renal; 34.5% in the test with UO-31 renal; 47.5% in the test with TK-10 renal; 30.2% in the test with ACHN renal; 29.7% in the test with CAKI-1 renal. Also, the growth in the test with A498 renal is -8.09% (active); in the test with CCRF-CEM leukemia it was 14.7%; with MOLT-4 leukemia, 8.4% (active).
For `CCCc1c(CC)c(=N)c2ccccc2n1C`, the growth with SK-MEL-2 melanoma is 37.3%; in the test with SN12C renal, 72.5%; in the test with UO-31 renal, 38.3%; with TK-10 renal, 74.4%; in the test on ACHN renal, 65.8%; in the test on CAKI-1 renal, 39.8%. Besides, the growth in the test with A498 renal is 42.4%; in the test with CCRF-CEM leukemia, 9.26% (active); with MOLT-4 leukemia, 0.122% (active).
On to `Cc1cn(C(=O)/C(Cl)=C(/Cl)C(=O)O)c2ccccc12`, for which the growth in the test on SK-MEL-2 melanoma is 105%; with SN12C renal it was 97.6%; with UO-31 renal, 59.1%; with TK-10 renal, 127%; in the test on ACHN renal it was 97.8%; in the test on CAKI-1 renal it was 97.9%. Also, the growth with A498 renal is 124%; in the test on CCRF-CEM leukemia, 37.2%; in the test on MOLT-4 leukemia, 103%.
Regarding `Cc1ccc(/C=C2\CN(Cc3cn(CCNc4ccnc5cc(Cl)ccc45)nn3)C/C(=C\c3ccc(C)cc3)C2=O)cc1`, the growth was -27.5% (active) in the test on SK-MEL-2 melanoma; -63.4% (active) in the test on SN12C renal; -78.8% (active) in the test on UO-31 renal; 29.9% with TK-10 renal; -16.9% (active) in the test on ACHN renal; -13.6% (active) in the test on CAKI-1 renal. The growth in the test on A498 renal was -81.1% (active); in the test with CCRF-CEM leukemia it was 11.7%; in the test on MOLT-4 leukemia it was -10.4% (active).
With `COc1ccc(CCc2nc3cc(-c4c(C)noc4C)ccc3n2CCN2CCOCC2)cc1`, the growth with SK-MEL-2 melanoma was 49.6%; in the test with SN12C renal, 31.2%; with UO-31 renal it was 4.71% (active); in the test with TK-10 renal, 24%; in the test with ACHN renal, -0.152% (active); in the test on CAKI-1 renal, 57.2%. Further, the figures for the growth in the test with A498 renal, in the test with CCRF-CEM leukemia and in the test with MOLT-4 leukemia were 58.6%, 42.7% and 73%, respectively.
In the case of `COc1ccc(-c2nsc3c2NC(=O)CC3c2cccc(Cl)c2)cc1` (stereo unspecified), the growth is -14.4% (active) in the test with SK-MEL-2 melanoma; 47.8% with SN12C renal; 36.8% in the test on UO-31 renal; 34.9% in the test with TK-10 renal; 49.9% with ACHN renal; 18.4% in the test on CAKI-1 renal. For the same molecule, the growth in the test on A498 renal is 17.8%; in the test with CCRF-CEM leukemia, 13.8%; in the test on MOLT-4 leukemia, 18.2%.
Regarding `O=C/C=C/c1ccc([N+](=O)[O-])cc1Cl`, the growth in the test on SK-MEL-2 melanoma is 94.2%; in the test on SN12C renal, 97.5%; with UO-31 renal, 74.5%; in the test with TK-10 renal, 139%; with ACHN renal, 115%; in the test with CAKI-1 renal, 107%. For the same molecule, the growth was 117% with A498 renal, 42.6% in the test with CCRF-CEM leukemia and 86.6% in the test on MOLT-4 leukemia.
